The values below come from ChEMBL document CHEMBL3988442, “University of Dundee, Small-Polar-MMV Screening Library” (2021).

Common to all, as to design: scale not given: direction of the effect not stated beside the values
Experiment [1] has as its target Protein translocase subunit SecA (Escherichia coli (strain K12)) (UniProt P10408). The experiment in a line: Assay to Identify E. coli SecA ATPase Inhibitors. It counts as functional. To be noted: 30 µM.
In experiment [2] the target is T1, Ubiquitin-activating enzyme e1, putative (Leishmania donovani (strain BPK282A1)) (UniProt E9BSI1).
T1 sequence (whole entry): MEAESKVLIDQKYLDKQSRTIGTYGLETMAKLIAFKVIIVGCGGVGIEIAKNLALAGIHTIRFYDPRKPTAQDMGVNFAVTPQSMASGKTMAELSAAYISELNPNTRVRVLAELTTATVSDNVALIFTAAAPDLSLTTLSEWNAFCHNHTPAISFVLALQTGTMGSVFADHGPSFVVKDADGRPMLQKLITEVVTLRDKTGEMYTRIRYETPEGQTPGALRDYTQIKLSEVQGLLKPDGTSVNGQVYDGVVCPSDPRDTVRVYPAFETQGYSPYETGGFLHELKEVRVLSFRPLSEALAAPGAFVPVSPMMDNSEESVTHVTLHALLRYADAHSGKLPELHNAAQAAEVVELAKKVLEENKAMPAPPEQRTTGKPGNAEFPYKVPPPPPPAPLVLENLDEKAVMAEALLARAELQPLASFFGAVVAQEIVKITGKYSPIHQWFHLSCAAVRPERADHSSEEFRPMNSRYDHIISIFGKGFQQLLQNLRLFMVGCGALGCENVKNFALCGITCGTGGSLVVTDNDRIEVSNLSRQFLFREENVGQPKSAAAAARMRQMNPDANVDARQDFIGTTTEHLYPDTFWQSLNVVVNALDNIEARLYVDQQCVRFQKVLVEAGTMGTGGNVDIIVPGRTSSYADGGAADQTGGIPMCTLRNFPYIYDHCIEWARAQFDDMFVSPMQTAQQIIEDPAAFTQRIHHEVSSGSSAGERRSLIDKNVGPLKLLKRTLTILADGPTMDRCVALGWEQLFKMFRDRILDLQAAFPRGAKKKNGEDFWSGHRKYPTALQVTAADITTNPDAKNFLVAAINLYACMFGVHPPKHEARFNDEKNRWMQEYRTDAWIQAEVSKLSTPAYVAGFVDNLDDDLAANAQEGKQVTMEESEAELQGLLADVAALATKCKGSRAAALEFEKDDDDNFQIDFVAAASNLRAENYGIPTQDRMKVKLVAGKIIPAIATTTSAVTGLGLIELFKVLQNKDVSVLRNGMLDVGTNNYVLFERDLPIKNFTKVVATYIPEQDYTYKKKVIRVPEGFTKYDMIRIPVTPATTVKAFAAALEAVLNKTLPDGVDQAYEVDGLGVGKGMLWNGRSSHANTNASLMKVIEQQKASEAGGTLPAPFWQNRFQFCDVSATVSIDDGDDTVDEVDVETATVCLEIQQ
Nature of the experiment: Leishmania donovani Ubiquitin Activating Enzyme (LdE1). The settings on record: 30 µM. Type of experiment: functional.

Experiment [3] deals with AMP-activated protein kinase, AMPK (Homo sapiens) (UniProt P54646+O43741+P54619+Q9UGJ0+Q9Y478+Q13131+Q9UGI9). The experiment in a line: AMP-dependent Kinase enzyme assay. An in vitro enzyme assay that detects ADP turnover that is directly proportional to AMPK activity. This uses naive AMPK that is activated during the assay with MK-8722. To be noted: 30 µM. It counts as functional.

Experiment [4] has as its target Sialic acid-binding Ig-like lectin 9 (Homo sapiens) (UniProt Q9Y336). Nature of the experiment: Hs-Siglec9 ALPHAscreen SOP 20170721. The settings on record: 10 µM. Background: Alpha assays give light when donor and acceptor beads are brought close together.
The next experiment has as its system Trypanosoma cruzi. The experiment in a line: Trypanosoma cruzi phosphomannomutase and mannose-1-phosphate guanylyltransferase assay. To be noted: 10 µM. Type of experiment: functional.
In experiment [5] the target is T2, Arginase-2, mitochondrial (Homo sapiens) (UniProt P78540).
T2 sequence (whole entry): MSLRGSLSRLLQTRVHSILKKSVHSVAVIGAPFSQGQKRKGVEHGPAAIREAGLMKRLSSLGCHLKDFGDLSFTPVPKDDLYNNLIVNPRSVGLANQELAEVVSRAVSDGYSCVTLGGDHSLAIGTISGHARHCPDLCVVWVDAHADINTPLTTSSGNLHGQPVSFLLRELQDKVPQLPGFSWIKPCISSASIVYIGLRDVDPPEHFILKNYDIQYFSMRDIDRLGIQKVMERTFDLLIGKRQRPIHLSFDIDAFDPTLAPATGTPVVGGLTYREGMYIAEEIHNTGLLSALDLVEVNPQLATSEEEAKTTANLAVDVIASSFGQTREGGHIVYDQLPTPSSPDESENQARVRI
The experiment in a line: in vitro enzyme assay to detect the production of urea directly proportional to the activity of Arginase II. Note: in the data most compounds retested in dose-response had high values. Type of experiment: functional. To be noted: 33.3 µM.

In experiment [6] the target is T3, Proteasome subunit beta (Trypanosoma cruzi) (UniProt O96673).
T3 sequence (whole entry): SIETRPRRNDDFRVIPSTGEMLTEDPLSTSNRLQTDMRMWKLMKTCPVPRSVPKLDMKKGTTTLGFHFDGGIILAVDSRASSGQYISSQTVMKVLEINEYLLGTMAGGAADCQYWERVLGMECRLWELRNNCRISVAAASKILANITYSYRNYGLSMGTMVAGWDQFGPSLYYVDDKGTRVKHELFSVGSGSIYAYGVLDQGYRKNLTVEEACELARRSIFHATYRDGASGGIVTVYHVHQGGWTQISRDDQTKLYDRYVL
Nature of the experiment: Trypanosoma cruzi proteasome chymotrypsin-like activity (TcProtChymo) assay. Note: in the data most compounds retested in dose-response had high values. It counts as functional. To be noted: 9.37 µM.

The species named for another experiment is Homo sapiens. The experiment in a line: To identify inhibition of the IFN signalling (Jak-Stat) pathway via expression of an eGFP reporter gene under the control of an IFN-stimulated response element (ISRE) containing MxA promoter. It counts as functional. The settings on record: 30 µM. (In a reporter assay the amount or activity of a reporter protein is the signal.)

For experiment [7], the target named is T4, Tyrosyl-tRNA synthetase, putative (Trypanosoma cruzi (strain CL Brener)) (UniProt Q4DSP6).
T4 sequence (whole entry): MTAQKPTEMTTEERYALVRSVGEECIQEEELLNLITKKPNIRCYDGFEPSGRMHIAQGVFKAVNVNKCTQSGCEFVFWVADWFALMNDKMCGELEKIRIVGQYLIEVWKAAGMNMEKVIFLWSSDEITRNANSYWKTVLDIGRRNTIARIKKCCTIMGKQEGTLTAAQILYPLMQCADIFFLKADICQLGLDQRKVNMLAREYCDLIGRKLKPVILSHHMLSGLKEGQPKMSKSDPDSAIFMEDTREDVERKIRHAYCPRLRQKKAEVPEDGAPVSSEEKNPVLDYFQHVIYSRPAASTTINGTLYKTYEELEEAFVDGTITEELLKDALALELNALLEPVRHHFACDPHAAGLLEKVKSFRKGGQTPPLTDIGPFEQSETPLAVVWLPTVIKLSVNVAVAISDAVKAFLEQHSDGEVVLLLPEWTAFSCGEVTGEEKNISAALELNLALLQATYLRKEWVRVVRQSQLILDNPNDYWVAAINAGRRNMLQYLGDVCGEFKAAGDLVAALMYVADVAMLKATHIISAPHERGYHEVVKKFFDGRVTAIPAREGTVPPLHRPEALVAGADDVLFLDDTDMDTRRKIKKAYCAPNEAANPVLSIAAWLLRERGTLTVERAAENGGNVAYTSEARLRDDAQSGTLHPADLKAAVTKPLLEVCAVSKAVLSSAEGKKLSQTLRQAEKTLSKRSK
Nature of the experiment: Trypanosoma cruzi tyrosyl tRNA synthetase (TcYRS) _High Tyrosine SOP. Note: in the data most compounds retested in dose-response had high values. Type of experiment: functional. The settings on record: 30 µM.

The target in experiment [8] is T4, Tyrosyl-tRNA synthetase, putative (Trypanosoma cruzi (strain CL Brener)). The experiment in a line: Trypanosoma cruzi tyrosyl tRNA synthetase (TcYRS) SOP. Type of experiment: functional. To be noted: 30 µM.
In experiment [9] the target is Chromo domain-containing protein 1 (Saccharomyces cerevisiae (strain ATCC 204508 / S288c) (Baker's yeast)) (UniProt P32657). Nature of the experiment: ScCHD-1 Enzyme Inhibition Assay. Note: in the data most compounds retested in dose-response had high values. Type of experiment: functional. To be noted: 30 µM.
Chromo domain-containing protein 1 (Saccharomyces cerevisiae (strain ATCC 204508 / S288c) (Baker's yeast)), sequence (P32657 whole entry, the tested form may be a part): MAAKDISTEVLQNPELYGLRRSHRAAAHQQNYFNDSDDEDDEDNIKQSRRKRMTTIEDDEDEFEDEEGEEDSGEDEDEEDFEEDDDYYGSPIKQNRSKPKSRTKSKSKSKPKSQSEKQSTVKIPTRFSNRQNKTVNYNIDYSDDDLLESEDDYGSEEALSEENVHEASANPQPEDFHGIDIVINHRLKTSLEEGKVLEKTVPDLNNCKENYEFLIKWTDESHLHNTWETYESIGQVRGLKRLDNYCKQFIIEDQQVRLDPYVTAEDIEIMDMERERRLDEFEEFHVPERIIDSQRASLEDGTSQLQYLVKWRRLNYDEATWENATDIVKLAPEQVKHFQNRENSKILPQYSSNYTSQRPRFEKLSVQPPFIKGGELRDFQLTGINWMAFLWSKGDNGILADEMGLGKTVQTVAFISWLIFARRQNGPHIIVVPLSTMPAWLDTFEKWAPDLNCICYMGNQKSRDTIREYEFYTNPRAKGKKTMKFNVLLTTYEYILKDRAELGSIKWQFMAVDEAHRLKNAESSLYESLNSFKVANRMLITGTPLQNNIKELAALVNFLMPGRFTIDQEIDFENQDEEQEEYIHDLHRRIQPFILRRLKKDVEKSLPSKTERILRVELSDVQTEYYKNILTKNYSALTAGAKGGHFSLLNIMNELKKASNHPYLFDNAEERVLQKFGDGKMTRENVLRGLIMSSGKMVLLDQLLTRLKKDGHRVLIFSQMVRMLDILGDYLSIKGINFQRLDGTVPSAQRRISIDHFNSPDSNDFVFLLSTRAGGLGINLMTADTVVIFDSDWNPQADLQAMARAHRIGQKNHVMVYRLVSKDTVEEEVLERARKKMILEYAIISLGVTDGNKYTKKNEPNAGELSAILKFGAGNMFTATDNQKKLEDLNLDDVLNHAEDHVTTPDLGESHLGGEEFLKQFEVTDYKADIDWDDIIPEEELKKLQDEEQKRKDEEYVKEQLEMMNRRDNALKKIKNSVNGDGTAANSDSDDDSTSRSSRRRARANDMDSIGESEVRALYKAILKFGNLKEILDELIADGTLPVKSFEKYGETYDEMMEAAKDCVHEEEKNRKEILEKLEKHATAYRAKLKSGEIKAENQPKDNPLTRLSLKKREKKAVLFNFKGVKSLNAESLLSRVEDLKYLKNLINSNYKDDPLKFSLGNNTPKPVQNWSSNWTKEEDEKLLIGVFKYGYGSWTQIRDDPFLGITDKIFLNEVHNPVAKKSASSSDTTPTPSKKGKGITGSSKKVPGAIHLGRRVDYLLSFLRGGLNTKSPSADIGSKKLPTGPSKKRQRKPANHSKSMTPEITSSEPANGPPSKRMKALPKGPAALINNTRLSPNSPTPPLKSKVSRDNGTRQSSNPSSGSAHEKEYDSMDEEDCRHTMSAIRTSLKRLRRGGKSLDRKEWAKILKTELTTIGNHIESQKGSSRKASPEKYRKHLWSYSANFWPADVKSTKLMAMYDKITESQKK

For some assays here: Potency and affinity values are given separately.

Protein translocase subunit SecA (Escherichia coli (strain K12)), sequence (P10408 whole entry): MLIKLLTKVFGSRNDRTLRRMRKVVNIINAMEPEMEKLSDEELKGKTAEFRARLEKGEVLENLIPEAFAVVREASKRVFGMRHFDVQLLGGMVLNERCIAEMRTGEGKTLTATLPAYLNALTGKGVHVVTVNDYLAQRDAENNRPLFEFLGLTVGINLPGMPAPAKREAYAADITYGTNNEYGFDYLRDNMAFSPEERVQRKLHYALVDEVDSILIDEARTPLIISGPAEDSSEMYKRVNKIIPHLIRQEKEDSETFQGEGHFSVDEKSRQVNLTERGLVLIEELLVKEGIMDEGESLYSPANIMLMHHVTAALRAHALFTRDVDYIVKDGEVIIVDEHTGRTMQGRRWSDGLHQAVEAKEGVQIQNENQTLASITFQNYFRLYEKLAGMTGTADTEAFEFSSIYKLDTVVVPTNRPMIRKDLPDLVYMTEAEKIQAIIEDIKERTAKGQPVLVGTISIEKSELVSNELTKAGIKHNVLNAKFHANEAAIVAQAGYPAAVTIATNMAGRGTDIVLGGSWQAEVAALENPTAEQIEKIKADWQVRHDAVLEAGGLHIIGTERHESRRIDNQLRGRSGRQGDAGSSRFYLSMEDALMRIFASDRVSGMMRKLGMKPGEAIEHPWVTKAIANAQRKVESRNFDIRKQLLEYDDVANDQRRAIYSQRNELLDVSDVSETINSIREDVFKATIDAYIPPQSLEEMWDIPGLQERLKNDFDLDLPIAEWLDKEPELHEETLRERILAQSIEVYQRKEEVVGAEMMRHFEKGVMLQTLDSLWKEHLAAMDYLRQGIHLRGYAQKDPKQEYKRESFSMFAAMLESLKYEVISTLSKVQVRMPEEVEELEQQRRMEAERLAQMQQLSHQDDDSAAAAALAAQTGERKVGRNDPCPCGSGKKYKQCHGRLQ
Sialic acid-binding Ig-like lectin 9 (Homo sapiens), sequence (Q9Y336 whole entry): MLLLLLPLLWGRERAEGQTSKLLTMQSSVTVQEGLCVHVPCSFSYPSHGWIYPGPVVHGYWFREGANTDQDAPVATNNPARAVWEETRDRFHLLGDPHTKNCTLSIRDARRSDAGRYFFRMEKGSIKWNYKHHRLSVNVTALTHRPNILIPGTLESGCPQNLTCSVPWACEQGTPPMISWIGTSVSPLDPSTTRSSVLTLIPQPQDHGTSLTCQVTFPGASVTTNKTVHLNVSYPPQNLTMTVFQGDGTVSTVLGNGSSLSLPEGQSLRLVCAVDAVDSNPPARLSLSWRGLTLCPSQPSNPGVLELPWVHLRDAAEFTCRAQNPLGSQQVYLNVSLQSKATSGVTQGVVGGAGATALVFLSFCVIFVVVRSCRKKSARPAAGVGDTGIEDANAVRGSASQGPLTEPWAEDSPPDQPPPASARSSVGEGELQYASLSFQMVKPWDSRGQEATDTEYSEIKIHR

`CCn1cc(C(=O)NCc2csc(Br)c2)cn1`: the Percent Effect in [1] is -4.42%; in experiment [2], 3.8%; in experiment [3], 6.27%; in experiment [4], 4.51%; in the experiment on Trypanosoma cruzi it was -2.97%; in experiment [5] it was 3.23%. Besides, the Percent Effect in experiment [6] is 7.72%; in the experiment listed under Homo sapiens, 13.6%; in experiment [7], -1.04%; in experiment [8] it was 7.59%; in experiment [9], -2.95%.
Turning to `Cc1nccn1CCC1CCCCN1Cc1ccncc1` (stereo not given), the Percent Effect is -5.73% in experiment [1]; 8% in experiment [2]; -13% in experiment [3]; -0.0054% in [4]; -2.63% in the experiment on Trypanosoma cruzi; 0.521% in experiment [5]. Further, the Percent Effect in experiment [6] is 13.8%; in the experiment filed under Homo sapiens it was 25.9%; in experiment [7] it was 2.73%; in experiment [8], 13.6%; in experiment [9], -6.06%.
On to `COCC1COCCC12CCN(C(=O)CCc1ccccc1)CC2` (stereo not given), for which the Percent Effect in experiment [1] is -7.38%; in experiment [2], 0%; in experiment [3], 1.05%; in [4] it was -3.38%; in the experiment on Trypanosoma cruzi it was -2.73%; in [5], 0%. The Percent Effect was 4.65% in experiment [6]; -6.87% in the experiment filed under Homo sapiens; 3.96% in [7]; 3.66% in experiment [8]; 6.04% in experiment [9].
Take `COc1cc(CCC(=O)NCC2CCCN2C)ccc1OCC(F)(F)F` (stereo not given): the Percent Effect in experiment [1] is -2.12%; in experiment [2], 7.89%; in experiment [3], -14%; in [4] it was 4.13%; in the experiment with Trypanosoma cruzi, -0.0934%; in [5], -2.88%. For the same compound, the Percent Effect in experiment [6] was 11.4%; in the experiment filed under Homo sapiens it was 14.2%; in [7] it was 5.42%; in experiment [8], 16.1%; in experiment [9], -7.41%.
In the case of `CCCc1n[nH]c(C2CN(CCNS(=O)(=O)CC)CCO2)n1` (stereo not given), the Percent Effect is -1.25% in experiment [1]; 19% in [2]; 4.75% in experiment [3]; -2.28% in [4]; -0.718% in the experiment with Trypanosoma cruzi; 1.5% in experiment [5]. Besides, the Percent Effect in [6] is 12.9%; in the experiment listed under Homo sapiens, 18.3%; in experiment [7], 8.33%; in experiment [8] it was 15.2%; in experiment [9], -20.1%.
For `Cc1cc(CN2CCc3nn(C(C)C)c(=O)cc3C2)no1`, the Percent Effect in experiment [1] was -6.46%; in experiment [2], 0%; in [3] it was -5.64%; in experiment [4] it was 2.16%; with Trypanosoma cruzi it was -0.781%; in experiment [5] it was 0.833%. Moreover, the Percent Effect in experiment [6] is 14.1%; in the experiment filed under Homo sapiens, -0.957%; in experiment [7], 7.92%; in [8], 8.54%; in [9], -7.52%.
`CN(C)CCN1CCOCC2(C1)CN(Cc1ccsc1)CCO2` (stereo not given): the Percent Effect in experiment [1] was -4.22%; in [2] it was 5.33%; in experiment [3], 14.3%; in experiment [4], 0.643%; in the experiment on Trypanosoma cruzi, -2.56%; in [5], 4.89%. For the same compound, the Percent Effect was 4.67% in experiment [6]; -0.367% in the experiment filed under Homo sapiens; 4.25% in experiment [7]; 8.97% in [8]; -3.51% in experiment [9].
In the case of `CCc1nccn1C1CCCN(C(=O)CCc2nccs2)C1` (stereo not given), the Percent Effect in experiment [1] is -2%; in experiment [2] it was -5.41%; in experiment [3], -10.8%; in experiment [4], 5.59%; in the experiment with Trypanosoma cruzi it was -0.66%; in [5], -6.81%. Moreover, the Percent Effect in experiment [6] was 5.77%; in the experiment filed under Homo sapiens it was 1.54%; in experiment [7] it was 1.48%; in experiment [8], 1.24%; in [9], -1.72%.
Turning to `CCCNCC1(O)CCCN(Cc2cccc(C)c2)C1=O` (stereo not given), the Percent Effect in [1] is -3.44%; in experiment [2], 0%; in experiment [3] it was 3.08%; in experiment [4] it was -2.93%; with Trypanosoma cruzi it was 1.57%; in experiment [5], -1.82%. Moreover, the Percent Effect in experiment [6] is -2.66%; in the experiment filed under Homo sapiens it was -21.7%; in experiment [7] it was 3.23%; in [8] it was 5%; in experiment [9] it was -1.9%.
As for `Cn1nnc2c1C(COCc1ccccn1)CN(C(=O)c1cccs1)C2` (stereo not given), the Percent Effect in [1] is 3.29%; in [2], 16.4%; in experiment [3] it was -9.82%; in experiment [4] it was 5.59%; in the experiment with Trypanosoma cruzi, 1.59%; in experiment [5], -7.19%. For the same compound, the Percent Effect in [6] was 13.6%; in the experiment filed under Homo sapiens, 36.4%; in [7], 6.25%; in [8], 23.5%; in experiment [9], -1.99%.
